# Assay outcomes as filed in PubChem.
# Compounds with a hit are over-represented: about 9.2% of the library has one in this group of screens.
# NPC1 promoter act = activators of NPC1 promoter | Huh7 NPC1 promoter luciferase reporter, 24 h | Potency, µM (highest dose often 9.22 µM), without a hit: at the top dose activation, most hits filed as activators | 320,000 tested, 2.4% active; also: % of control where 0% means no effect; nearly all actives have a fitted effect of over 60% in size
#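 Luminescence from an NPC1 promoter-driven luciferase reporter in stably transfected Huh7 cells was measured after 24 h compound treatment at 37 °C, followed by 10 min ambient incubation with luciferase detection reagent.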
# FLuc counter = firefly luciferase modulation, counter-screen for miR-21 project; P08659; purified FLuc, Km substrates, luminescence inhibition; Potency, µM (series often up to 57.5 µM), for inactives: at the top dose activity change, negative = inhibition, usual class: inhibitors; 360,000 tested, 6.9% active; AID 588342;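 also: plate controls were vehicle for no effect and reference inhibitor for full effect; nearly all actives have a fitted effect of over 55% in size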
# Target sequence (P08659 whole entry, looked up): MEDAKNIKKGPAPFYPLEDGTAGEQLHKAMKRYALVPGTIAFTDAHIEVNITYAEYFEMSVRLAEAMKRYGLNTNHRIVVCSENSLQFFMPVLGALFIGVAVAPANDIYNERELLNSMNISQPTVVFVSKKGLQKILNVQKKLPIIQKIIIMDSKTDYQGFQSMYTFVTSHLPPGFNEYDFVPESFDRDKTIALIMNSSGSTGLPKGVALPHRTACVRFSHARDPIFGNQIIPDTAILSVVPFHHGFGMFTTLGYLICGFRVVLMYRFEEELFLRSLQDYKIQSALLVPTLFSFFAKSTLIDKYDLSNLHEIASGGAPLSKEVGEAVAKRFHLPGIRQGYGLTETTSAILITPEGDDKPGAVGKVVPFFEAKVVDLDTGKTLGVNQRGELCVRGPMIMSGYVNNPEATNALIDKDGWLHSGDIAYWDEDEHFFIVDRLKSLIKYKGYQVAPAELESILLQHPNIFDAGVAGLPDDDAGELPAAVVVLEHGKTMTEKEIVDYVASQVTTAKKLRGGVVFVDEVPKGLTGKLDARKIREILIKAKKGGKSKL
#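 Purified P. pyralis luciferase, 10 nM final, with Km-level 10 uM D-luciferin and 10 uM ATP in 50 mM Tris acetate pH 7.5, 10 mM Mg acetate, 0.01% Tween-20, 0.05% BSA; 6-point qHTS titration about 60 µM downward; luminescence read.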
# ELG1 genotox = induces genotoxicity in HEK293T cells with luciferase-tagged ELG1 | Potency, µM (doses to about 46 µM), for inactives: at the top dose activity change, positive = activation, hits mostly activators | 330,000 tested, 1.3% active | AID 504466 | HEK293T ELG1-luciferase reporter, luminescence, 16 h; also: % of control where 0% means no effect; nearly all actives have a fitted effect of over 60% in size
#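 Reporter readout depends on ELG1 protein level, which increases with genetic stress. After 16 hr compound exposure at 37 °C, luciferase activity was quantified using ONE-Glo.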
# Rab9 prom act = activators of Rab9 promoter; Potency, µM (titrated, usually from 9.22 µM), for inactives: at the highest dose activation, negative = inhibition, actives largely listed as activators; 320,000 tested, 2.8% active; Huh7 Rab9 promoter-luciferase reporter, luminescence, 24 h; AID 485297; also: % of control where 0% means no effect; nearly all actives have a fitted effect of over 60% in size
#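 Luminescence read-out: Huh7 cells stably expressing Rab9-luciferase, treated 24 h with compound at 37 °C, then lysed with luciferase reagent for 10 min at ambient before reading.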
# ELG1 DNA repair = ELG1-dependent DNA repair inhibition | HEK293T ELG1-luciferase reporter, luminescence, 16 h; DNA damage induced by 5-fluorouridine | Potency, µM (doses to about 46.1 µM), inactives show at the highest dose activity change, negative = inhibition, most hits filed as inhibitors | 330,000 tested, 2.3% active | AID 504467; also: % is scaled to controls: 0 for no effect and ±100 for the full control effect; nearly all actives have a fitted effect of over 55% in size
#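 DMSO vehicle served as the neutral condition. Each well held 2,000 cells given 5-fluorouridine plus compound; after 16 hr at 37 °C/5% CO2, ONE-Glo was added and luciferase measured 30 min later.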
# SMN2 splice up = SMN2 splice variant enhancement. HEK293 SMN2-luciferase splicing reporter, luminescence, 30-36 h. Potency, µM (top dose mostly 46.1 µM), for inactives: top-dose activity change, positive = activation, hits mostly activators. 210,000 tested, 2.8% active; also: % of control where 0% means no effect; nearly all actives have a fitted effect of over 55% in size
#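 qHTS luciferase splicing reporter: luminescence rises when SMN2 exon 7 is included in transfected HEK293 cells. Compound exposure lasted 30-36 h at 37C, with 4.5 mM final sodium butyrate as control, followed by a ONE-Glo read.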
# * hit, by the source's call; ? = inconclusive; / = no result given; [ ] = remark or other dose. Calls follow the shape of the dose curve; as a rule, active = well fitted curve in the direction sought with a large enough effect; inconclusive = small, poorly fitted or top-dose-only effect, or another doubt; inactive = no such curve, though single readings can be large; an effect the other way counts as inactive or inconclusive. Potency is read from the fitted curve at half-maximal effect.
SMILES,NPC1 promoter act,FLuc counter,ELG1 genotox,Rab9 prom act,ELG1 DNA repair,SMN2 splice up
O=S(=O)(Nc1cccc(-c2ccc(N3CCCC3)nn2)c1)c1ccc(F)c(C(F)(F)F)c1,/,19µM*,/,/,/,/
CC(C)(C)OC(=O)N[C@H](C(=O)OC(C)(C)C)c1ccc(C(F)(F)F)cc1,0.9%,0.2%,1.6%,-1.4%,17.3%,/
COc1ccc2cc3cc(C(=O)NCc4ccco4)oc3nc2c1,-0.6%,?,13.0%,-3.6%,7.1%,-16.8%
Cc1cc(Nc2nc3ccccc3[nH]c2=O)n(-c2ccccc2)n1,-0.3%,1.8%,20.6µM*,0.6%,?,12.6µM*
Cc1ccc(C)c(NC(=O)CCC(=O)N/N=C/c2cc([N+](=O)[O-])ccc2O)c1,-5.4%,0.2%,1.1%,0.3%,13µM*,/
COc1cc(/C=N\NC(=O)c2sc(N)nc2C)cc(OC)c1OC,-0.2%,15.1µM*,6.9%,12.3%,-11.2%,9.7%
CCOc1ccc(NC(=O)N2CCCC2C(=O)NCc2ccco2)cc1 (centres undefined),-1.8%,-0.7%,0.8%,0.1%,-2.5%,/
CCOC(=O)c1c(C)oc2cc(Br)c(OC(=O)N3CCOCC3)cc12,0.3%,?,1.3%,29.3%,23.1µM*,-6.6%
COc1ccc2oc(C)c(C(=O)c3ccc(C)cc3)c2c1,9.7%,16.9µM*,-0.3%,4.4%,27.5%,/
O=C(COc1ccc2c3c(c(=O)oc2c1)CCC3)Nc1ccccn1,0.398µM*,0.269µM*,1.64µM*,5.01µM*,?,/
Cc1ccc2nc(NC(=O)CCn3cccc3)sc2c1,22.9%,-16.9%,14.7%,?,?,?
Cc1ccc(Cl)cc1Nc1nn2c(=O)c3ccc(C(=O)NC(C)c4ccccc4)cc3nc2s1 (centres undefined),/,-3.8%,/,/,/,/
CN1CCN(c2ccc(NC(=O)c3ccc4ccccc4c3)cc2)CC1,0.316µM*,1.9µM*,1.83µM*,0.562µM*,?,/
O=C(Cn1cc(C(=O)C(F)(F)F)c2ccccc21)N1CCOCC1,-0.6%,0.0%,1.7%,-2.7%,8.6%,-5.1%
COc1ccc(Cc2c(O)nc[nH]c2=O)cc1,-4.6%,9.5%,2.5%,-1.1%,-2.1%,0.8%
CN1CCC(Oc2ccccc2Sc2ccc(C(F)(F)F)cc2)CC1,-5.9%,0.6%,1.8%,-0.4%,-4.5%,-59.3%
O=c1oc2ccc(Br)cc2cc1-c1nc(-c2ccccc2)no1,/,-0.9%,/,/,/,12.2%
Clc1ccc(-n2ncc3c(NCCN4CCOCC4)ncnc32)cc1,29.2%,6.75µM*,3.66µM*,4.6%,?,-46.6%
C=CCNC(=O)c1cc2c(=O)n3ccccc3nc2s1,2.51µM*,16.9µM*,?,1.78µM*,?,/
CCc1ccc(OC(=O)c2cncc(Br)c2)cc1,0.5%,6.01µM*,1.2%,-6.6%[1.84 µM],-3.5%,/
O=C1N(c2ccccc2)C(c2ccccc2)C12CCCCC2 (centres undefined),/,/,0.6%,/,-11.3%,/
O=C(Nc1nccs1)c1nc(-c2ccccc2)n(-c2ccccc2)n1,-0.4%,-0.6%,-10.8%,-3.0%,?,-8.1%
COc1ccccc1N1C(=N)S/C(=C\c2ccc(-c3ccccc3C(=O)O)o2)C1=O,-3.4%,?,3.2%,-2.1%,2.0%,-5.4%
C/C(=N\NC(=S)Nc1cc(S(=O)(=O)N2CCOCC2)ccc1Cl)c1ccccc1F,-5.2%,26.9µM*,7.9%,-14.7%,?,-82.3%
COc1cc(NC(=O)c2noc3c2CCC3)c(OC)cc1Cl,6.6%,6.8%,5.6%,-0.1%,4.6%,?
SMILES,NPC1 promoter act,FLuc counter,ELG1 genotox,Rab9 prom act,ELG1 DNA repair,SMN2 splice up
N=c1n(CCN2CCCCC2)c2ccccc2n1CC(=O)c1ccc(Cl)c(Cl)c1,1.0%,-5.0%,-1.8%,1.3%,?,/
CSc1ncc(C(=O)Nc2cccc(C)c2C)c(C)n1,-9.9%,-0.3%,-0.3%,-10.4%,11.1%,/
COc1ccc(-c2cc(C(=O)NCc3cccnc3)no2)cc1,?,12µM*,12.7%,?,?,7.3%
CNC(=O)C1CCC(Cn2c(=O)c3sccc3n(CC(=O)Nc3ccc(C)cc3C)c2=O)CC1 (centres undefined),/,-3.8%,/,/,/,/
CCCCC(=O)OC1CCC2C3CCc4cc(O)ccc4C3CC[C@]12C (some centres undefined),/,/,/,/,/,-48.6%
CCN1CCN(C(=O)c2cccc(OC3CCN(S(C)(=O)=O)CC3)c2)[C@@H](C)C1=O,-2.3%,0.1%,2.0%,-2.5%,1.1%,/
COc1ccc(-c2ccc(NS(=O)(=O)c3ccccc3Cl)cc2)nn1,/,-16.5%,/,/,/,/
CCCCCn1nc(C)c(/C=N/NC(=O)c2ccoc2C)c1C,?,21.3µM*,?,?,?,20µM*
O=Cc1ccccc1OCc1ccc2c(c1)OCO2,13.4%,1.35µM*,13µM*,12.0%,?,/
COC(=O)c1c(NC(=O)Cc2coc3cc(C)ccc23)sc2c1CCC2,/,-10.3%,/,/,/,-1.5%
CC1CCN(c2ccc(-c3cccc(NS(=O)(=O)c4cccs4)c3)nn2)CC1,/,0.477µM*,/,/,/,/
COc1ccc2nc(NC(=O)c3cc(C)oc3C)sc2c1,?,1.35µM*,?,2.82µM*,?,15.8µM*
CCOc1ccc2nc(NC(=O)CCC(=O)c3cccs3)sc2c1,3.16µM*,1.9µM*,10.3µM*,4.47µM*,?,12.6µM*
O=C(NCc1ccco1)c1cccc(NC(=O)c2ccco2)c1,-1.5%,-18.4%,7.3%,6.6%,3.4%,-8.2%
COc1ccc(C(=O)OCC(=O)NC2CC2)cc1[N+](=O)[O-],-2.0%,7.8%,1.7%,0.4%,13.9%,5.62µM*
CCN(CC)C(=O)CSc1nc2ccccc2c(=O)n1CCC(=O)NCc1ccc(F)cc1,0.7%,-0.9%,-3.2%,0.4%,11.6µM*,-38.1%
CCc1ccc(NC(=O)CN2C(=O)C(c3ccc(C)cc3)=NC23CCCCC3)cc1,/,-2.7%,/,/,/,-8.8%
Cc1ccc(Nc2nc(-c3cccs3)cs2)nc1,0.447µM*,0.239µM*,0.517µM*,0.447µM*,?,1.41µM*
O=C(CCCc1nc(-c2ccccc2)no1)Nc1cc(C(F)(F)F)cc(C(F)(F)F)c1,/,-12.7%,/,/,/,/
Cc1cccc(NC(=S)NNC(=O)c2ccc(O)cc2O)c1C,-0.8%,?,-11.6%,15.5%,10.3µM*,-47.7%
CCCN1C(=O)S/C(=C\c2ccc(N3CCOCC3)cc2C)C1=O,2µM*,5.36µM*,?,2.24µM*,?,3.9%
